The values that follow come from PubChem BioAssay (Tox21).

Records with an inconclusive call do not appear. Some structures have more than one record in an assay (separate samples or runs), and their calls can disagree. The source made the active and inactive calls. Unless noted, the call rests on the fitted dose curve.

Assay [1] in a line: Caspase-3/7 induction in HepG2 cells by small molecules, qHTS assay (AID 1346978; active means well fitted curve in the direction sought with a large enough effect in the repeat runs; an effect the other way counts as inactive or inconclusive; further: on the % scale 0 is the no-effect control and ±100 the full control effect; nearly all actives have a fitted effect of over 15% in size). In a few lines:
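Wild-type HepG2 cells (2,000/well) were settled 5 h at 37 C, 5% CO2, then exposed to compounds in DMSO for 17 h. Caspase-3/7 activity was read by luminescence 30 min after adding Caspase-Glo 3/7 reagent at room temperature.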

Assay [2] deals with Acetylcholinesterase (Homo sapiens) (UniProt P22303). The assay is described as follows: Acetylcholinesterase (AChE) small molecule antagonists: colormetric cell-based qHTS assay (AID 1347395). Further: nearly all actives have a fitted effect of over 30% in size. In a few lines:
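After overnight attachment at 37 C, SH-SY5Y cells get 30 min compound exposure; detection cocktail (acetylthiocholine, DTNB) then incubates 90 min at 37 C, and absorbance reflects AChE-generated thiocholine.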

For assay [3] the target is unchanged. The assay is described as follows: Acetylcholinesterase (AChE) small molecule antagonists: enzyme-based qHTS assay (AID 1347397). Further: nearly all actives have a fitted effect of over 55% in size. The settings on record: Potency: AChE enzyme activity inhibition; outcome: AChE enzyme activity inhibition. A digest of the protocol: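 Tox21 library chemicals are tested in qHTS format against recombinant human AChE. The enzyme, dispensed at 50 mU/mL, sits with compound for 30 min at room temperature. A DTNB–acetylthiocholine cocktail follows, and colour is read after 10 min.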

For assay [4] the target is unchanged. The assay is described as follows: Acetylcholinesterase (AChE) small molecule antagonists: fluorescence cell-based qHTS assay (AID 1347398). Further: nearly all actives have a fitted effect of over 50% in size. Further: potency means the concentration at half of the fitted maximal effect. The following applies: Potency: AChE activity; outcome: AChE activity. A digest of the protocol: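 Cellular AChE inhibition: SH-SY5Y cells treated with test chemical for 30 min at 37 C, then acetylthiocholine hydrolysis followed over 40 min at room temperature via thiocholine-reactive Thiolite Green fluorescence (490/520 nm).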

Assay [5] shares this target. The assay is described as follows: Acetylcholinesterase (AChE) small molecule antagonists: enzyme-based qHTS assay with human liver microsomes (AID 1347399). Further: nearly all actives have a fitted effect of over 60% in size. The following applies: Potency: qHTS inhibition; outcome: qHTS inhibition. A digest of the protocol: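 Recombinant human AChE (50 mU/mL in the enzyme mix) and human liver microsomes (0.25 mg/mL final) were preincubated with compound and NADPH (0.25 mg/mL final) for 30 min at 37 C. Acetylthiocholine/DTNB was then added; thiocholine was read colorimetrically after 10 min at room temperature.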

The target of the next assay is Aromatase (Homo sapiens) (UniProt P11511). The assay is described as follows: qHTS assay to identify aromatase inhibitors (AID 743083; active means well fitted curve in the direction sought with a large enough effect in the repeat runs; an effect the other way counts as inactive or inconclusive; further: nearly all actives have a fitted effect of over 55% in size; further: potency means the concentration at half of the fitted maximal effect).
Chain of Aromatase (Homo sapiens) (P11511 whole entry, looked up): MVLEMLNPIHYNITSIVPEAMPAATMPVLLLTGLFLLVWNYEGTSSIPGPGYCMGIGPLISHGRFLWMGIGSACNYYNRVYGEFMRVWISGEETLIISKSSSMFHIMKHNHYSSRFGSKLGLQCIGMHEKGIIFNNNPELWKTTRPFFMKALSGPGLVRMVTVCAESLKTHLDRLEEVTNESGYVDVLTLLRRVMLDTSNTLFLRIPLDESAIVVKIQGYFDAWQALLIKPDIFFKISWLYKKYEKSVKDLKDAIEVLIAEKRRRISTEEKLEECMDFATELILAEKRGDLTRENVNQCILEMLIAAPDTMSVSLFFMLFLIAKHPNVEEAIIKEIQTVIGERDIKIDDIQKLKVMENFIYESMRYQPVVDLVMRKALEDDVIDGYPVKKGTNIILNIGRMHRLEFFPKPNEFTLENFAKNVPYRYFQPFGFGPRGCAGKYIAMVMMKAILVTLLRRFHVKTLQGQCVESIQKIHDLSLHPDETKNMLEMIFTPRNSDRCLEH
Assay [6] concerns the target Aryl hydrocarbon receptor (Homo sapiens) (UniProt P35869). The assay is described as follows: qHTS assay to identify small molecule that activate the aryl hydrocarbon receptor (AhR) signaling pathway (AID 743085; active means well fitted curve in the direction sought with a large enough effect in the repeat runs; an effect the other way counts as inactive or inconclusive; further: nearly all actives have a fitted effect of over 15% in size; further: potency means the concentration at half of the fitted maximal effect;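 on activation: HG2L7.5c1 human HepG2 liver cells with stably integrated DRE-driven firefly reporter; on the % scale 0 is the no-effect control and ±100 the full control effect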). In a few lines: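 Stably transfected human liver carcinoma cells (HG2L7.5c1; 20 DRE-firefly luciferase) were incubated 5 h, dosed, and kept 24 h at 37C. Agonism was scored from increased luciferase luminescence.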

Assay [7] in a line: qHTS assay to identify small molecule antagonists of the retinoic acid receptor (RAR) signaling pathway (AID 1159552; active means well fitted curve in the direction sought with a large enough effect in the repeat runs; an effect the other way counts as inactive or inconclusive; further: nearly all actives have a fitted effect of over 50% in size; further: potency means the concentration at half of the fitted maximal effect). A digest of the protocol:
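Test chemicals and DMSO controls were pin-transferred onto C3RL4 cells a day after seeding; retinol (1 uM final) followed at once. Luminescent reporter output was quantified after 6 hr of co-incubation and 30 min with detection reagent.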

A short description of assay [8]: qHTS assay to identify small molecule agonists of the estrogen related receptor signaling pathway with the pleiotropic PPARgamma coactivator (PGC) from Tox21 10K library (AID 1224842; active means well fitted curve in the direction sought with a large enough effect in the repeat runs; an effect the other way counts as inactive or inconclusive; further: on the % scale 0 is the no-effect control and ±100 the full control effect; nearly all actives have a fitted effect of over 15% in size). In a few lines:
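PGC/ERR reporter cells (NTP line) were seeded 2,000 per well, rested 6 h at 37 C/5% CO2, then pin-dosed with compounds in DMSO for 18 h at 37 C; luciferase read by One-Glo luminescence after 30 min at room temperature.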

Assay [9] is described as follows: qHTS assay to identify small molecule agonists of the estrogen related receptor (ERR) signaling pathway from Tox21 library (AID 1224849). Further: on the % scale 0 is the no-effect control and ±100 the full control effect; nearly all actives have a fitted effect of over 15% in size. The settings on record: ERR reporter cell line, ONE-Glo luciferase, 18 h; at 92.4 µM (top of the series) unless noted. A digest of the protocol:
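Cells carrying the ERR reporter were plated and allowed to settle for 6 h, exposed to library compounds for 18 h at 37 C, then lysed with ONE-Glo and luminescence measured.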

The nature of assay [10]: A CellTox Green Cytotoxicity Assay to monitor cytotoxicity in HEK293 cells - 0 hour (AID 1224869; active means well fitted curve in the direction sought with a large enough effect in the repeat runs; an effect the other way counts as inactive or inconclusive; further: on the % scale 0 is the no-effect control and ±100 the full control effect; nearly all actives have a fitted effect of over 50% in size). A digest of the protocol: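 Cells (HEK293, 600/well) and dye reagent are dispensed together. After 5 h at 37 C, 23 nL compound is pinned in. Plates stay at 37 C for 40 h with fluorescence read at 0h, 8h, 16h, 24h, 32h and 40h.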
A short description of assay [11]: A CellTox Green Cytotoxicity Assay to monitor cytotoxicity in HepG2 cells - 0 hour (AID 1224882; active means well fitted curve in the direction sought with a large enough effect in the repeat runs; an effect the other way counts as inactive or inconclusive; further: on the % scale 0 is the no-effect control and ±100 the full control effect; nearly all actives have a fitted effect of over 35% in size). A digest of the protocol: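 Cells and non-lytic dye reagent are dispensed together (600 HepG2 cells/well) and incubated 5 h before DMSO compound transfer. Kinetic fluorescence is then recorded in the same wells during 40 h at 37 C.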
The nature of assay [12]: qHTS assay to identify small molecule HDAC inhibitors (AID 1259364; active means well fitted curve in the direction sought with a large enough effect in the repeat runs; an effect the other way counts as inactive or inconclusive;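 further: wild-type HCT-116 cells with endogenous class I/II HDAC activity; top concentration of the series differs between compounds; on the % scale 0 is the no-effect control and ±100 the full control effect; nearly all actives have a fitted effect of over 45% in size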). A digest of the protocol:
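Cells (HCT-116, wild type) are seeded at 1,500 per well, incubated overnight, treated with compound in DMSO for 2 hr, then developed with HDAC-Glo I/II reagent for 30 min at room temperature.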

Assay [13] can be described thus: qHTS assay to identify small molecule agonists of the sonic hedgehog signaling (Shh) pathway (AID 1259368). In a few lines:
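Cells of a mouse NIH/3T3 clone stably expressing luciferase under the Gli1 transcriptional response element are exposed to test chemicals for 24 hr at 37 C. Pathway activation is detected as a rise in luminescence.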

A short description of assay [14]: Caspase-3/7 induction in CHO-K1 cells by small molecules, qHTS assay (AID 1346980; active means well fitted curve in the direction sought with a large enough effect in the repeat runs; an effect the other way counts as inactive or inconclusive). In a few lines:
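Wild-type cells were seeded at 1,500 per well and settled 5 hr at 37 C, 5% CO2, then exposed to DMSO-dissolved compounds for 17 hr. Caspase-Glo 3/7 reagent was added, and luminescence was read after 30min at room temperature.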

Assay [15] is described as follows: qHTS assay to identify small molecule antagonists of the estrogen related receptor (ERR) signaling pathway (AID 1224819; active means well fitted curve in the direction sought with a large enough effect in the repeat runs; an effect the other way counts as inactive or inconclusive; further: potency means the concentration at half of the fitted maximal effect; nearly all actives have a fitted effect of over 50% in size). A digest of the protocol:
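qHTS in ERR cells, 2,000/well, 1536 format. Cpd (DMSO) added after 6 h settle, 18 h 37 C. One-Glo luminescence, 30 min RT.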

Assay [16] is described as follows: qHTS assay to identify small molecule agonists of the estrogen related receptor (ERR) signaling pathway (AID 1224820; active means well fitted curve in the direction sought with a large enough effect in the repeat runs; an effect the other way counts as inactive or inconclusive; further: on the % scale 0 is the no-effect control and ±100 the full control effect). A digest of the protocol: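 After 6 h plating (2,000 cells/well) and 18 h compound treatment at 37 C, ERR cells were lysed with One-Glo and luminescence read after 30 min at room temperature.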
The subject of assay [17] is estrogen-related receptor alpha (ERRalpha) with PGC-1alpha coactivator, human. The assay is described as follows: qHTS assay to identify small molecule antagonists of the estrogen related receptor signaling pathway with the pleiotropic PPARgamma coactivator (PGC) (AID 1224821). A digest of the protocol: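 Luminescence from One-Glo luciferase reagent (30 min, room temperature) measured after 18 h compound treatment at 37 °C. Cells carry the PGC/ERR reporter and were seeded 6 h prior to dosing.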

Assay [18] in a line: qHTS assay to identify small molecule antagonists of the estrogen related receptor signaling pathway with the pleiotropic PPARgamma coactivator (PGC) cell viability counter screen (AID 1224822; active means well fitted curve in the direction sought with a large enough effect in the repeat runs; an effect the other way counts as inactive or inconclusive;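 further: viability read after 17.5 h compound exposure; on the % scale 0 is the no-effect control and ±100 the full control effect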). In a few lines:
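Multiplexed viability counter screen run in PGC/ERR cells treated with compounds for 17.5 h at 37 C; live-cell protease signal measured by CellTiter-Fluor fluorescence.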

Chain of Acetylcholinesterase (Homo sapiens) (P22303 whole entry, looked up): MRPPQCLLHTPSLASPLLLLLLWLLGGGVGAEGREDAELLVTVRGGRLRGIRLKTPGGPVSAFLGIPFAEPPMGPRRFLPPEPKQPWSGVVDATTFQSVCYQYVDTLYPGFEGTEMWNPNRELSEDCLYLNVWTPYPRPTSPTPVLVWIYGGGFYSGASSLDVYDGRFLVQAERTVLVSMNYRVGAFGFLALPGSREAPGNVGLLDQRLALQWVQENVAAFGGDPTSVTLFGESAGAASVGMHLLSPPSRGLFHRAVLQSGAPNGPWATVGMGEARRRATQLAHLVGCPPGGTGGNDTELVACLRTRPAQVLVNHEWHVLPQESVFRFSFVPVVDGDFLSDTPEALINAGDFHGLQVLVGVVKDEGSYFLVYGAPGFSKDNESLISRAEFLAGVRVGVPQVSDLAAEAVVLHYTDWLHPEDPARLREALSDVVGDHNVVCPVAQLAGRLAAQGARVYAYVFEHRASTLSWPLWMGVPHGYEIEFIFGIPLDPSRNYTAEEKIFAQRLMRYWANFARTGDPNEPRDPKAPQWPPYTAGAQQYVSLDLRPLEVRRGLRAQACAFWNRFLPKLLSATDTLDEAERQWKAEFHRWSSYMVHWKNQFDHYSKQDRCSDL
Chain of Aryl hydrocarbon receptor (Homo sapiens) (P35869 whole entry, looked up): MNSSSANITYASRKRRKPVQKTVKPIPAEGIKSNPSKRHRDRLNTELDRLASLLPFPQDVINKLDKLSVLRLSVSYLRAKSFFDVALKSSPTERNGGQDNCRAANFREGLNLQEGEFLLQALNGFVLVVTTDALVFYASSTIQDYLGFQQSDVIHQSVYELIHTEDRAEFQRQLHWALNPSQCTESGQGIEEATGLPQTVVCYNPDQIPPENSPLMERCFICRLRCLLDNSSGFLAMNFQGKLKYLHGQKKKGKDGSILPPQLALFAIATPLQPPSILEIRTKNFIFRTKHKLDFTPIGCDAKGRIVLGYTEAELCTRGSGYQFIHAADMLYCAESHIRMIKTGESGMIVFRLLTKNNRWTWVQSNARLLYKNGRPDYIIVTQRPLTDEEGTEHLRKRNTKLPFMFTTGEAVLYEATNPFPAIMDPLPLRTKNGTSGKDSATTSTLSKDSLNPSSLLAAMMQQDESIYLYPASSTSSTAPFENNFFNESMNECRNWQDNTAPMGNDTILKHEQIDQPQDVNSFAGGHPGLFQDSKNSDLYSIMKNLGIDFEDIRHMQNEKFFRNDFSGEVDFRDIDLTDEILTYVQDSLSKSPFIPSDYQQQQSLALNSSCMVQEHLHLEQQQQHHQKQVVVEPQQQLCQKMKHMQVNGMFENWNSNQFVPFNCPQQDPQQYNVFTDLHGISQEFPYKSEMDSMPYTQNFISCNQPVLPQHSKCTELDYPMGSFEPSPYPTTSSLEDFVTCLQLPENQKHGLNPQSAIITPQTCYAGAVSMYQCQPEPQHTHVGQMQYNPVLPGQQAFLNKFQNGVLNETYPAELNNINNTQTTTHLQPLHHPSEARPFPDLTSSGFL

On to `O=C(c1ccc(Cl)cc1)c1ccc(Cl)cc1`, for which the Potency result in assay [1], in assay [2], in [3], in assay [4] and in assay [5] was “inactive” throughout.
Turning to `Cc1cc(C(C)(C)c2ccc(O)c(C)c2)ccc1O`, the figures for the Potency (with Aromatase (Homo sapiens); in assay [7]) were 65.3 µM (active) and 58.2 µM (active), respectively. Further, the Potency result in assay [6], in assay [8], in [10], in assay [11], in assay [2] and in assay [3] was “inactive” each time. In addition, the Potency entry in [4] and in [5] was “inactive” each time. Moreover, in [9], the activity change, positive = activation is -66.8% (inactive). Also, the result in assay [12], in assay [13] and in assay [14] was inactive.
In the case of `CO/C=C(/C(=O)OC)c1ccccc1Oc1cc(Oc2ccccc2C#N)ncn1`, the Potency in the assay with Aromatase (Homo sapiens) was 41.1 µM (active); in [15], 4.86 µM (active); in assay [17], 8.31 µM (active). Further, the Potency result in assay [16], in assay [18], in assay [8], in [10], in [11] and in [1] was “inactive” each time. Further, the Potency entry in [2], in assay [3], in assay [4] and in assay [5] was “inactive” in each case. In addition, the activity change, positive = activation in assay [9] was -64.5% (inactive). The molecule was called inactive in [12], in assay [13] and in assay [14].
Turning to `O=C(c1ccccc1)C(Cl)Cl`, the Potency in [7] was 24.3 µM (active). Besides, the Potency result in [8], in [10], in assay [11], in assay [1], in assay [2] and in assay [3] was “inactive” throughout. The Potency entry in assay [4] and in [5] was “inactive” throughout. The activity change, positive = activation in [9] is -27.3% (inactive). In addition, the molecule was classed as inactive in assay [12], in assay [13] and in [14].
Turning to `O=C(O)C(c1ccc(Cl)cc1)c1ccc(Cl)cc1`, the Potency entry (in the assay with Aromatase (Homo sapiens); in assay [6]; in assay [1]; in assay [2]; in assay [3]; in assay [4]) was “inactive” each time. Besides, in assay [5], the Potency result was “inactive”.
Take `O=[N+]([O-])c1cc(C(F)(F)F)ccc1Cl`: the Potency result (with Aromatase (Homo sapiens); in assay [8]; in assay [2]; in assay [3]; in [4]; in assay [5]) was “inactive” throughout. Moreover, in [9], the activity change, positive = activation is -5.28% (inactive).
Turning to `CCc1cccc(C)c1N`, the Potency entry (with Aromatase (Homo sapiens); in assay [6]; in [7]; in assay [8]; in assay [2]; in assay [3]) was “inactive” throughout. For the same molecule, in assay [5], the Potency entry was “inactive”. In addition, the activity change, positive = activation in [9] is 10.2% (inactive). In addition, the Potency in assay [4] is 34.5 µM (active) and inactive.
Take `c1ccncc1`: the Potency entry (in the assay with Aromatase (Homo sapiens); in assay [6]; in assay [1]) was “inactive” each time. Moreover, the call in assay [2], in [3], in assay [4] and in [5] was inactive.
Take `COc1ccccc1[N+](=O)[O-]`: the Potency result (in the assay with Aromatase (Homo sapiens); in [6]; in assay [7]; in assay [8]; in assay [1]; in [2]) was “inactive” in each case. Further, the Potency entry in [3], in [4] and in [5] was “inactive” throughout. Besides, the activity change, positive = activation in assay [9] was 4.31% (inactive).
As to `Oc1ccc(Cl)cc1Cc1cc(Cl)ccc1O`, the Potency is 31.2 µM (active) in the assay with Aromatase (Homo sapiens) and 26.6 µM (active) in assay [7]. Moreover, the Potency entry in assay [6], in assay [2], in [3], in assay [4] and in [5] was “inactive” each time.
As for `Nc1ccc2c3c(cccc13)-c1ccccc1-2`, the Potency entry (with Aromatase (Homo sapiens); in assay [7]; in [2]; in assay [3]; in assay [4]; in assay [5]) was “inactive” in each case. In [6], the Potency is 21.9 µM (active).
As for `Oc1c(Cl)ccc(Cl)c1Cl`, the Potency entry (with Aromatase (Homo sapiens); in assay [6]; in assay [7]; in assay [8]; in [1]; in [2]) was “inactive” in each case. Also, the Potency entry in assay [3], in assay [4] and in [5] was “inactive” in each case.
On to `Nc1cccc([N+](=O)[O-])c1`, for which the Potency result (with Aromatase (Homo sapiens); in assay [7]; in assay [2]; in assay [3]; in assay [4]; in assay [5]) was “inactive” each time.
For the molecule `O=[N+]([O-])c1ccc2ncccc2c1`, the Potency entry in assay [7], in assay [2], in assay [3], in [4] and in assay [5] was “inactive” in each case.
In the case of `Cc1ccccc1N=O`, the Potency entry in assay [7], in assay [1], in assay [2], in assay [3], in assay [4] and in assay [5] was “inactive” each time.
